Assay results: PubChem BioAssay (NCI)
About 79,000 compounds went through this panel and 15% of them were active in at least one assay; those are over-represented in the sample as a whole. Active and inactive are the calls of the source. Rule as the data show it: active = growth inhibition above about 70%; inactive = the rest. Where a SMILES comes first, the peptide text is derived from it. The star is where a group is joined. Boc = CC(C)(C)OC(=O)*

Key:
[1] = NCI Yeast Anticancer Drug Screen. Data for the rad50 strain (AID 155);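 also: 0% = growth of vehicle-only cultures of the same strain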; settings: S. cerevisiae rad50 strain growth inhibition; at 50.0 µM; hits give high values
Outline: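 Readout: growth inhibition relative to vehicle-treated cultures. Compound exposure was carried out in a genetically defined yeast strain deficient in DNA damage repair.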

[2] = NCI Yeast Anticancer Drug Screen. Data for the mec2-1 strain (AID 157); settings: S. cerevisiae mec2-1 strain, at 50.0 µM, hits give high values
Outline: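 mec2-1 yeast strain, carrying an alteration in DNA damage repair or cell cycle control, was exposed to compounds; growth inhibition was measured relative to vehicle-treated controls.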

[3] = NCI Yeast Anticancer Drug Screen. Data for the sgs1 mgt1 strain (AID 161);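 also: 0% = growth of cultures given vehicle only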; settings: S. cerevisiae sgs1 mgt1 strain, at 50.0 µM, hits give high values
Outline: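 This yeast growth screen uses a strain with defined DNA-repair lesions; compound-treated growth is compared with vehicle-treated growth.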

[4] = NCI Yeast Anticancer Drug Screen. Data for the cln2 rad14 strain (AID 165);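 also: 0% = growth equal to vehicle treated cultures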; settings: S. cerevisiae cln2 rad14 strain, at 50.0 µM, hits give high values
Outline: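 Yeast carrying cln2 and rad14 alterations (cell cycle control and DNA damage repair) were exposed to compounds. Growth inhibition was measured against vehicle-treated controls.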

[5] = NCI Yeast Anticancer Drug Screen. Data for the bub3 strain (AID 167); settings: S. cerevisiae bub3 mutant strain, at 50.0 µM, hits give high values
Outline: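 Readout: yeast growth inhibition, expressed relative to vehicle-only wells. The test organism is a mutant strain from a panel with lesions in DNA repair or checkpoint genes.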

[6] = NCI Yeast Anticancer Drug Screen. Data for the mlh1 rad18 strain (AID 175); settings: S. cerevisiae mlh1 rad18 strain growth inhibition; at 50.0 µM; hits give high values
Outline: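 Growth inhibition of the yeast strain was measured after compound exposure and expressed relative to vehicle-treated controls. The strain carries defined defects in DNA damage repair.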

Measured: growth inhibition

COC(=O)c1ccccc1/C=C1\Cc2cc3c(cc2C1=O)CCC3
inactive: [1] -31.6% | [2] -45% | [3] -1.45% | [4] 5.65% | [5] -4.45% | [6] -8.05%

CN1C(=O)C2C(C1=O)[C@H]1c3ccccc3C=CN1[C@@H]2C(=O)c1ccccc1 (some centres not stated)
inactive: [1] 13.2% | [2] 7.7% | [3] -0.25% | [4] 0.6% | [5] -3.8% | [6] 10.1%

CCc1ccccc1NC(=O)/C=N/O
inactive: [1] -27.9% | [2] -24.1% | [3] -17.6% | [4] -7.3% | [5] -22.6% | [6] -11.2%

c1ccc(CC2CO2)cc1 (configuration not stated)
inactive: [1] -2.7% | [2] -17.8% | [3] -1.4% | [4] -15.2% | [5] -0.2% | [6] -7.9%

COC(=O)C(Cc1c[nH]c2ccccc12)NC(=O)C(Cc1c[nH]c2ccccc12)NC(=O)C(Cc1c[nH]c2ccccc12)NC(=O)C(Cc1c[nH]c2ccccc12)NC(=O)OC(C)(C)C (configuration not stated) (Boc-WWWW-OMe; configuration not given here)
inactive: [1] 3.35% | [2] -4.65% | [3] -2.05% | [4] 23.4% | [5] 4.65% | [6] 6.2%

Cc1ccc(S/C=C/Sc2ccc(C)cc2)cc1
inactive: [1] 15.1% | [2] 8.15% | [3] 3.55% | [4] -14.6% | [5] 22.9% | [6] 36%

O=c1c(N2CCOCC2)c(N2CCOCC2)c1=O
inactive: [1] -21.6% | [2] -22.9% | [3] 0.25% | [4] 15.4% | [5] -24.4% | [6] -1.1%

COc1ccc(-c2cc(-c3cc(-c4ccc(OC)cc4)on3)no2)cc1
inactive: [1] -1.6% | [2] -5.75% | [3] -26% | [4] -7.45% | [5] -35.5% | [6] -1.05%

C=CC(=O)OCCCCCCCCCC
inactive: [1] 47.8% | [2] 5.6% | [3] 28.8% | [4] -0.7% | [5] 13.8% | [6] 42.1%

Clc1ccccc1CN1COc2c(ccc3ccccc23)C1
inactive: [1] 35.5% | [2] 14.3% | [3] 32.6% | [4] 19.6% | [5] 25.5% | [6] 22.6%

O=C1OC(c2ccccc2)=N/C1=C/N1CCCC1C(=O)O (configuration not stated)
inactive: [1] -1% | [2] 5.6% | [3] 15.9% | [4] 10.1% | [5] -4.4% | [6] -6.3%

CO/C(N)=C(\C#N)N=Cc1cccs1
inactive: [1] 3.95% | [2] 4.6% | [3] 11.4% | [4] 5.1% | [5] -8.4% | [6] 9.9%

CC(=O)OC1CC2CCCCC2CC1[N+](C)(C)C (configuration not stated)
inactive: [1] 2.25% | [2] 7.3% | [3] 13.8% | [4] -1.15% | [5] 3.3% | [6] -35.8%

O=C1CSC(C(N=Nc2ccc(Cl)cc2)c2nc3ccccc3[nH]2)=N1 (configuration not stated)
inactive: [1] -50.6% | [2] -26.3% | [3] -43.1% | [4] -18.1% | [5] -42.6% | [6] -46.7%

C(#CC(Sc1ccccc1)=C(Sc1ccccc1)Sc1ccccc1)Sc1ccccc1
inactive: [1] 3.1% | [2] 2.15% | [3] -21.9% | [4] -32.3% | [5] 5.6% | [6] -6.25%

CNC(=O)Nc1nnnc2ccccc12
inactive: [1] 10.1% | [2] 1.45% | [3] -4.05% | [4] -10.6% | [5] -0.15% | [6] 13.9%

CC1CCC(Oc2nc3c(c(=O)n(C)c(=O)n3C)n2C)CC1 (configuration not stated)
inactive: [1] -4.75% | [2] -2.85% | [3] -14.8% | [4] 2% | [5] -8.7% | [6] -12.5%

CC1(C)COCOC1c1ccccc1 (configuration not stated)
inactive: [1] -6.2% | [2] 11.3% | [3] -21.4% | [4] -11.8% | [5] -1% | [6] 6.4%

CC[C@@]1(OC(=O)CN2CCNCC2)C(=O)OCc2c1cc1n(c2=O)Cc2cc3ccccc3nc2-1
active: [2] 70.8%
inactive: [1] 52.1% | [3] 49.1% | [4] 29.6% | [5] 26.1% | [6] 10.1%

COC(=O)CCS(=O)(=O)Cc1ccccc1
inactive: [1] 0.95% | [2] -1.3% | [3] -6.95% | [4] -7.9% | [5] -1.65% | [6] -0.5%

Nc1ncnc(N2CCOCC2)n1
inactive: [1] -28.8% | [2] -41.3% | [3] -8.15% | [4] 0.95% | [5] -14.9% | [6] -8.3%

CC(O)(CCCCCl)c1nc2ccccc2s1 (configuration not stated)
inactive: [1] 20.9% | [2] -8.05% | [3] 25.4% | [4] -0.8% | [5] 11.9% | [6] 17.1%

COC(=O)C[CH2][Ge]([CH3])([CH3])[S]c1ccccc1
inactive: [1] 52.9% | [2] 27.1% | [3] 34.1% | [4] 4.3% | [5] 15.4% | [6] 18.1%

Cc1ccc(N=Nc2ccc(C)cc2NC(=O)CCl)cc1
inactive: [1] -17.7% | [2] -15.8% | [3] -21.9% | [4] -21.9% | [5] 3.2% | [6] -15.2%

O=C1NCCCCCC1S(=O)c1ccccc1 (configuration not stated)
inactive: [1] -7.8% | [2] -10.2% | [3] -8.5% | [4] 28.6% | [5] -11.8% | [6] -11.8%

CC(=O)c1ccccc1NCC(=O)Nn1cnc2ccc(S(=O)(=O)Nc3ccccc3C(C)=O)cc2c1=O
inactive: [1] 7.25% | [2] -21.3% | [3] 12.9% | [4] 18.6% | [5] 11.5% | [6] 7.6%

CC1(C)CC(O)CC(C)(C)N1.CC1(C)CC(O)CC(C)(C)N1.CC1(C)CC(O)CC(C)(C)N1.CC1(C)CC(O)CC(C)(C)N1.Cl.[Ti]
inactive: [1] -2.95% | [2] -4.45% | [3] 12.9% | [4] 17.8% | [5] 26.1% | [6] 10.5%

Cc1cccc(-n2c(N)c(-c3nc4ccccc4[nH]3)sc2=S)c1
inactive: [1] 6.7% | [2] -11.9% | [3] 13.4% | [4] 10.2% | [5] 3.4% | [6] 2.6%

Cc1cnc(NCCCCCCNc2ncc(C)c(-c3ccccc3O)n2)nc1-c1ccccc1O
inactive: [1] 13.1% | [2] -4.55% | [3] -26.5% | [4] 4% | [5] 0.35% | [6] 4.5%

COc1ccc(C(C)OC)cc1OC (configuration not stated)
inactive: [1] -15% | [2] -22.2% | [3] 15.6% | [4] -16.6% | [5] 8.7% | [6] -8.75%

C=CC(=O)OCc1ccc(OC)cc1
inactive: [1] 30.1% | [2] 32.2% | [3] 28.9% | [4] 14.2% | [5] 5.95% | [6] 29.5%

Brc1ncnc2c1ncn2C1CCCO1 (configuration not stated)
inactive: [1] -21.3% | [2] -12.8% | [3] -1.5% | [4] -29.6% | [5] 34.4% | [6] -32.2%

Cc1ccc(Cl)cc1N
inactive: [1] 11.8% | [2] 31.1% | [3] 8.25% | [4] -27% | [5] 0.85% | [6] 18.8%

O=C1[C@@H]2[C@@H](c3ccccc3)[C@]2(Cl)C(=O)[C@H]2[C@H](c3ccccc3)[C@@]12Cl
inactive: [1] 6.9% | [2] 4.15% | [3] 1.1% | [4] 8.75% | [5] 3.8% | [6] 32.8%

Cc1onc(-c2ccccc2Cl)c1C(=O)NCC(=O)O
inactive: [1] -5.55% | [2] 2.6% | [3] -3.5% | [4] 3.5% | [5] 12.7% | [6] -0.15%

CNCCC(=O)C1CCC(OC)CC1 (configuration not stated)
inactive: [1] 26.2% | [2] -3% | [3] 2.1% | [4] -49.5% | [5] 5.45% | [6] -8.45%

Cc1ccc(C(C)C)cc1O
inactive: [1] 17.6% | [2] 9.5% | [3] 19.1% | [4] 27% | [5] 13.7% | [6] 32.4%

O=C(Nc1ccc(Cl)cc1)c1cc2c(cc1Cl)Sc1nccn1S2(=O)=O
inactive: [1] -4.85% | [2] -11.7% | [3] -1.65% | [4] -25.4% | [5] 2.35% | [6] 16.9%

O=C1c2ccccc2C(=O)c2c(Cl)ccc(O)c21
inactive: [1] 3.15% | [2] 11.2% | [3] 3.8% | [4] 0.1% | [5] 30.4% | [6] 19.9%

CCN(CC)CCOC(=O)c1ccc(N=Nc2cc(NC(C)=O)ccc2O)cc1
inactive: [1] 3.35% | [2] -3.7% | [3] -0.7% | [4] 4.15% | [5] 2.35% | [6] 5.05%

C=C(C)C(=O)OCCN(CC)CC
inactive: [1] 33.9% | [2] -4.15% | [3] 17.7% | [4] 23.6% | [5] 11.4% | [6] 23.5%

C#CCC(O)c1ccc(OC)c(OCc2ccccc2)c1 (configuration not stated)
inactive: [1] -6.05% | [2] -17.9% | [3] 18.6% | [4] 4.4% | [5] 4.45% | [6] -1.4%
